# Source: the antibiotic and cytotoxicity screens of Wong et al. (2023)
# Hit rate of the full screen: of about 39,000 compounds, about 1,500 (3.8%) were called active. The entries come from a sample that favours actives as a whole.
# System: HSkMC (human skeletal muscle cells)
# Assay: cytotoxicity call (relative viability < 0.9)
# Settings: 10 µM
row,Compound,cytotoxicity call
1,C[C@@H]1CCCCO[C@@H](CN(C)Cc2ccccc2)[C@@H](C)CN([C@@H](C)CO)C(=O)c2cc(NC(=O)CCC(F)(F)F)ccc2O1,inactive
2,Cc1noc(C)c1NC(=O)Nc1ccc2c(c1)CC(=O)N([C@@H](C)CO)C[C@@H](C)[C@@H](CN(C)Cc1ccc(-c3ccccc3)cc1)O2,inactive
3,C[C@@H]1CN([C@@H](C)CO)C(=O)c2ccccc2-c2ccccc2CO[C@H]1CN(C)S(=O)(=O)c1ccc(C(F)(F)F)cc1,inactive
4,COc1cccc(CN2C[C@@H](C)[C@H](OC)CN(C)C(=O)c3cc(NS(=O)(=O)c4cn(C)cn4)ccc3OC[C@H]2C)c1,inactive
5,C[C@@H]1CN([C@H](C)CO)C(=O)c2cccc(NS(=O)(=O)c3ccc(F)cc3)c2O[C@H]1CN(C)C(=O)Nc1ccc(C(F)(F)F)cc1,inactive
6,COc1ccc(-c2cnc3c(c2)C(=O)N([C@H](C)CO)C[C@H](C)[C@H](CN(C)S(=O)(=O)c2cccs2)O3)cc1,inactive
7,COc1ccc(-c2ccc3c(c2)O[C@H](CN(C)CC2CCOCC2)[C@@H](C)CN([C@@H](C)CO)S3(=O)=O)cc1,inactive
8,NC(=S)N/N=C/c1ccncc1,inactive
9,CC(C)CC#Cc1cnc2c(c1)C(=O)N([C@@H](C)CO)C[C@@H](C)[C@H](CN(C)S(=O)(=O)c1cn(C)cn1)O2,inactive
10,C[C@H](CO)N1C[C@H](C)[C@@H](CN(C)C(=O)Nc2cccc3ccccc23)Oc2c(NS(=O)(=O)c3cccs3)cccc2C1=O,inactive
11,C[C@@H]1CN([C@@H](C)CO)C(=O)c2cc(NC(=O)C3CCCCC3)ccc2O[C@@H]1CN(C)Cc1ccc(-c2ccccc2)cc1,active
12,Cn1nnc2c(N3CCC(O)CC3)ncnc21,inactive
13,COc1ccccc1CN(C)C[C@@H]1OCc2ccccc2-c2c(n(C)c3ccccc23)C(=O)N([C@H](C)CO)C[C@@H]1C,inactive
14,C[C@@H]1CN([C@H](C)CO)C(=O)c2cc(NC(=O)Nc3ccc(C(F)(F)F)cc3)ccc2O[C@@H](C)CCCCO[C@@H]1CN(C)Cc1ccc2c(c1)OCO2,active
15,COc1ccc(S(=O)(=O)Nc2ccc3c(c2)CC(=O)N([C@@H](C)CO)C[C@@H](C)[C@@H](CN(C)Cc2ccc(Oc4ccccc4)cc2)O3)cc1,inactive
16,CN(C)CCCNC(=O)C[C@@H]1C=C[C@@H](NC(=O)Cc2cccnc2)[C@H](CO)O1,inactive
17,Cc1ccc(S(=O)(=O)Nc2ccc3c(c2)C(=O)N([C@H](C)CO)C[C@@H](C)[C@H](CN(C)Cc2ccc(C(F)(F)F)cc2)OCCCC[C@H](C)O3)cc1,active
18,Cc1ncc(NC(=O)c2cccc(C(F)(F)F)c2)cc1-c1cnc(OC2CCOCC2)c(N2CCOCC2)c1,inactive
19,COC(=O)CCn1ccc(=O)[nH]c1=O,inactive
20,C[C@@H]1CCCCO[C@H](CN(C)Cc2ccc(Cl)c(Cl)c2)[C@@H](C)CN([C@H](C)CO)C(=O)c2cc(NS(=O)(=O)c3ccc(F)cc3)ccc2O1,inactive
21,O=C(CCCCCCC(=O)Nc1ccc([C@H]2C[C@H](c3ccccc3)O[C@H](c3ccccc3)O2)cc1)NO,inactive
22,COc1ccc(S(=O)(=O)N(C)C[C@H]2OCCCC[C@@H](C)Oc3ccc(NC(=O)Nc4ccc(C(F)(F)F)cc4)cc3C(=O)N([C@@H](C)CO)C[C@@H]2C)cc1,active

row,Compound,cytotoxicity call
1,COC(=O)C1=C(C)NC(C)=C(C(=O)OCCCN2CCC(c3ccccc3)(c3ccccc3)CC2)[C@H]1c1cccc([N+](=O)[O-])c1,active
2,CCN(CC)CCOc1ccc(C(=C(Cl)c2ccccc2)c2ccccc2)cc1.O=C(O)CC(O)(CC(=O)O)C(=O)O,inactive
3,C[C@@H]1CN([C@H](C)CO)C(=O)Cc2cc(NC(=O)Nc3ccc(F)cc3)ccc2O[C@@H]1CN(C)Cc1ccc(-c2ccccc2)cc1,inactive
4,C[C@H](CO)N1C[C@H](C)[C@H](CN(C)Cc2cccc(C(F)(F)F)c2)OCc2ccccc2-c2ccccc2C1=O,inactive
5,COc1ccc(S(=O)(=O)Nc2ccc3c(c2)CC(=O)N([C@@H](C)CO)C[C@H](C)[C@H](CN(C)S(=O)(=O)c2ccc(F)cc2)O3)cc1,inactive
6,C[C@@H]1CN([C@H](C)CO)C(=O)c2cc(NC(=O)CCC(F)(F)F)ccc2O[C@@H](C)CCCCO[C@@H]1CN(C)Cc1ccc(Cl)c(Cl)c1,active
7,C[C@@H]1CN([C@@H](C)CO)C(=O)c2cc(NC(=O)Nc3ccc(C(F)(F)F)cc3)ccc2O[C@@H]1CN(C)C(=O)Nc1ccc(C(F)(F)F)cc1,inactive
8,N[C@@H](C(=O)N[C@@H]1C(=O)N2C(C(=O)O)=C(Cl)CS[C@H]12)c1ccccc1,inactive
9,COc1ccc(S(=O)(=O)N(C)C[C@@H]2OCCCC[C@H](C)Oc3ccc(NC(=O)Nc4c(C)noc4C)cc3C(=O)N([C@H](C)CO)C[C@H]2C)cc1,inactive
10,C[C@@H]1CN([C@@H](C)CO)C(=O)Cc2cc(NS(C)(=O)=O)ccc2O[C@@H]1CN(C)C(=O)Nc1ccc2c(c1)OCO2,inactive
11,C[C@@H]1CCCCO[C@H](CN(C)C(=O)Nc2ccc3c(c2)OCO3)[C@H](C)CN([C@H](C)CO)C(=O)c2cc(NC(=O)c3ccccc3)ccc2O1,inactive
12,C[C@H]1CCCCO[C@H](CN(C)C(=O)Nc2cccc3ccccc23)[C@@H](C)CN([C@@H](C)CO)C(=O)c2cc(NS(=O)(=O)c3ccc(F)cc3)ccc2O1,active
13,CCCCOc1cc(C(=O)OCCN(CC)CC)ccc1N.Cl,inactive
14,COCC(=O)Nc1ccc2c(c1)OC[C@@H](C)N(Cc1ccccc1OC)C[C@@H](C)[C@@H](OC)CN(C)C2=O,inactive
15,C[C@@H]1CCCCO[C@H](CN(C)Cc2ccc3c(c2)OCO3)[C@@H](C)CN([C@@H](C)CO)C(=O)c2cc(NC(=O)NC3CCCCC3)ccc2O1,inactive
16,C[C@H]1CN([C@@H](C)CO)C(=O)c2cc(C#CC3(O)CCCC3)cnc2O[C@@H]1CN(C)C(=O)Cc1ccncc1,inactive
17,O=C(OC[C@H]1O[C@@H](OC(=O)c2cc(O)c(O)c(O)c2)[C@H](O)[C@@H](OC(=O)c2cc(O)c(O)c(O)c2)[C@@H]1O)c1cc(O)c(O)c(O)c1,inactive
18,O=C(C[C@@H]1C[C@H]2c3cc(NC(=O)c4ccc5c(c4)OCO5)ccc3O[C@H]2[C@H](CO)O1)NCc1ccc(Oc2ccccc2)cc1,inactive
19,CCCCCCCCCC[C@@H](O)[C@H]1C=C[C@@H]2C(=O)N(c3ccccc3)C(=O)[C@@H]2N1Nc1ccc([N+](=O)[O-])cc1,active
20,CC(C)c1onc(-c2c(Cl)cccc2Cl)c1COc1ccc(C=Cc2cccc(C(=O)O)c2)c(Cl)c1,inactive
21,COc1ccc(NC(=O)Nc2ccc3c(c2)C(=O)N([C@H](C)CO)C[C@H](C)[C@@H](CN(C)Cc2ccc(-c4ccccc4)cc2)O3)cc1,inactive
22,NC(=O)[C@H]1CCCCN1,inactive

row,Compound,cytotoxicity call
1,N[C@@H]1CCCN(c2c(Br)cnc3[nH]cc(NC(=O)C4CC4)c23)C1,active
2,C[C@H]1CN([C@@H](C)CO)C(=O)c2cccc(NC(=O)Nc3ccc(C(F)(F)F)cc3)c2O[C@H]1CN(C)Cc1ccccc1,inactive
3,C[C@H](CO)N1C[C@H](C)[C@H](CN(C)Cc2ccc(C(=O)O)cc2)OCCCC[C@H](C)Oc2ccc(NC(=O)Nc3ccccc3)cc2C1=O,inactive
4,C[C@@H]1CCCCO[C@@H](CN(C)C(=O)C2CCCCC2)[C@@H](C)CN([C@@H](C)CO)C(=O)c2cc(NC(=O)Nc3ccc4c(c3)OCO4)ccc2O1,inactive
5,CC(C)C[N+]1(C)Cc2ccccc2C1,inactive
6,C[C@@H]1CCCCO[C@@H](CN(C)Cc2ccc(Cl)c(Cl)c2)[C@@H](C)CN([C@H](C)CO)C(=O)c2cc(NC(=O)Nc3ccccc3)ccc2O1,inactive
7,C[C@H](CO)N1C[C@H](C)[C@H](CN(C)C(=O)Nc2cccc3ccccc23)Oc2c(NS(=O)(=O)c3ccc(F)cc3)cccc2C1=O,active
8,C[C@H](CO)N1C[C@H](C)[C@@H](CN(C)Cc2ccc(-c3ccccc3)cc2)Oc2ccc(NS(=O)(=O)c3ccc(Cl)cc3)cc2C1=O,active
9,C[C@@H]1CN([C@@H](C)CO)C(=O)Cc2cc(NC(=O)CCC(F)(F)F)ccc2O[C@@H]1CN(C)S(=O)(=O)c1ccccc1,inactive
10,O=C(C[C@H]1CC[C@H]2[C@@H](COC[C@@H](O)CN2C(=O)Nc2cccc(F)c2)O1)NCc1ccccc1Cl,inactive
11,Cc1noc(C)c1S(=O)(=O)N(C)C[C@H]1OCc2cnnn2CCCC(=O)N([C@H](C)CO)C[C@H]1C,inactive
12,COc1ccc(CN(C)C[C@H]2OCCCC[C@H](C)Oc3ccc(NC(=O)Cc4ccccc4)cc3C(=O)N([C@@H](C)CO)C[C@H]2C)cc1,inactive
13,O=C(C[C@@H]1CC[C@@H]2[C@H](COC[C@H](O)CN2S(=O)(=O)c2ccccc2F)O1)N1CCC(Cc2ccccc2)CC1,inactive
14,COc1ccc(S(=O)(=O)N(C)C[C@@H]2Oc3ccc(NC(=O)c4ccncc4)cc3CC(=O)N([C@@H](C)CO)C[C@H]2C)cc1,inactive
15,COc1cc(CO)c(CC(=O)NN)cc1OC,inactive
16,O=C(C[C@H]1C[C@@H]2c3cc(NC(=O)Nc4ccccc4F)ccc3O[C@@H]2[C@H](CO)O1)NCc1ccc(Oc2ccccc2)cc1,active
17,COc1ccc2nc3cc(Cl)ccc3c(Nc3cc(CN4CCCC4)c(O)c(CN4CCCC4)c3)c2n1.O=P(O)(O)O.O=P(O)(O)O.O=P(O)(O)O.O=P(O)(O)O,inactive
18,Cn1cc(CN2CCC(C(=O)N[C@@H](c3ccc(F)cc3)c3ccc4ccccc4n3)CC2)c2ccccc21,active
19,C[C@@H]1CN([C@@H](C)CO)C(=O)c2cc(NS(=O)(=O)c3ccccc3)ccc2O[C@@H]1CN(C)Cc1ccc(-c2ccccc2)cc1,active
20,C[C@@H]1CCCCO[C@H](CN(C)C(=O)Cc2ccccc2)[C@H](C)CN([C@@H](C)CO)C(=O)c2cc(NC(=O)Nc3ccc(C(F)(F)F)cc3)ccc2O1,active
